Measurements from PubChem BioAssay AID861 (The Scripps Research Institute Molecular Screening Center, 2007).
Out of some 200,000 compounds screened, about 360 (0.18%) were called active. No stated cut-off is given here; in the data, active means inhibition above about 25%; inactive means the rest. The full list was thinned out, with actives kept by preference.

Biological target: Toll-like receptor 4 (Homo sapiens) + Myeloid differentiation primary response protein MyD88 (Homo sapiens) (UniProt O00206+Q99836)
Sequence (O00206 whole entry, looked up): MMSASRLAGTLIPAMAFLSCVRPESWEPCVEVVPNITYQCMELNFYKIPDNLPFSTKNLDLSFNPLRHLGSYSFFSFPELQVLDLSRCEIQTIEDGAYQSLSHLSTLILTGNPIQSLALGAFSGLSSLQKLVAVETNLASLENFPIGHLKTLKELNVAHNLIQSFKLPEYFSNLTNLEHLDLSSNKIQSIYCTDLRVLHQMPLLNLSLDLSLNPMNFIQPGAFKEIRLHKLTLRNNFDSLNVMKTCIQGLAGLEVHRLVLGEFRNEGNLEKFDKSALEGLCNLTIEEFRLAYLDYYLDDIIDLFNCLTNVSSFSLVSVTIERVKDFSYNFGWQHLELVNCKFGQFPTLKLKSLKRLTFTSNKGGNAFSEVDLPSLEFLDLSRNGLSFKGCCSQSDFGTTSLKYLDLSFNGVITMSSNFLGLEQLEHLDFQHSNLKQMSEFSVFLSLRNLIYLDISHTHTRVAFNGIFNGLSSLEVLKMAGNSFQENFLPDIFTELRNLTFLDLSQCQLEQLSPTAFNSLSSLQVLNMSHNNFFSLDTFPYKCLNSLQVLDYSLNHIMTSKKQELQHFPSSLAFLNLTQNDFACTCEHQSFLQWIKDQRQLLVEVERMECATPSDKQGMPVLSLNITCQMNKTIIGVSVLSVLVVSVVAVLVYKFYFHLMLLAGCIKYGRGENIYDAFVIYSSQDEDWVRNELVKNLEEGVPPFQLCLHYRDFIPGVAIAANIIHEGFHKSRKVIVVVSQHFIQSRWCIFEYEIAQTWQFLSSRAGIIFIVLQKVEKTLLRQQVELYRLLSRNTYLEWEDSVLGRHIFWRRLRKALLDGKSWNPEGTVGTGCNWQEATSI
Sequence (Q99836 whole entry, looked up): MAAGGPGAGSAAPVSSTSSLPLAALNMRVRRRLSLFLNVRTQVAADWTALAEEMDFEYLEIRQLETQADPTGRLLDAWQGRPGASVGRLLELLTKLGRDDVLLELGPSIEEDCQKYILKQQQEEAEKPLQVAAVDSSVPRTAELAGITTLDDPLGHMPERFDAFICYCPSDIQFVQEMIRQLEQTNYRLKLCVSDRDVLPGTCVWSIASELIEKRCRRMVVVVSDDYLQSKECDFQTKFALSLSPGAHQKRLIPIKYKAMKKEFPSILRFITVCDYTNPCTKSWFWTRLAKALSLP
Assay: inhibitors of TLR4-MyD88 association in cells, primary screen, cell-based, HeLa CL3-4, BLA complementation, FRET ratio (AID 861);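 further: 0% = vehicle and 100% = reference inhibitor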
Details: HeLa CL3-4 TLR4/MyD88 BLA complementation, at 8.4 µM, hits give high values

inhibition, active:
O=C(/C=C/c1ccc(N2CCOCC2)cc1)c1ccccc1 27.9%
COC(=O)Cc1cc(=O)n(-c2nc3ccccc3s2)[nH]1 25.2%
CCc1ccc2c(c1)C1(NN=C(c3ccccc3)S1)C(=O)N2 (centres undefined) 25.3%
O=C(Nc1ccccc1Cl)/C(Cl)=C(\Cl)S(=O)c1ccccc1 (centres undefined) 27%
O=C(c1ccc(Cl)cc1)c1cnc(Nc2ccccc2)s1 25.8%
Cc1nc(Cl)c2oc3ccccc3c2n1 35.2%

inhibition, inactive:
COc1cccc(/C=C(/CC(=O)Nc2ccc(N3CCOCC3)cc2)c2nc3ccccc3s2)c1 5.83%
CCN(CC)c1ccc2cc(C(=O)O)c(=O)oc2c1 2.27%
CC(C)c1csc(CN2CCC(CO)(Cc3ccccc3)CC2)n1 -3.76%
Cc1nn(C)c(C)c1CN(C(=O)CCc1nnc(Cc2c[nH]c3ccccc23)o1)C(C)C -4.71%
Cc1nccn1CCCNC(=O)CC1C(=O)NCCN1Cc1ccc(Cl)c(F)c1 (centres undefined) -15.6%
Cc1cc(C)n(CCNCc2c(C(=O)N3C[C@@H](C)O[C@@H](C)C3)nc3ccc(Cl)cn23)n1 -4.55%
O=C(/C=C/c1ccc(F)cc1)Nc1cccc(S(=O)(=O)Nc2cccc(C(F)(F)F)c2)c1 -0.34%
Cc1c(Cl)cccc1NC(=S)N(Cc1ccccc1)Cc1cccnc1 1.23%
CC12CN(NC(=O)c3ccc(Cl)cc3)C3(C#N)CC1CCC23C (centres undefined) 1.1%
COC(=O)/C(=C1\Oc2ccc(C(C)(C)C)cc2S1)C(F)(F)F 6.06%
COC(=O)c1cc(C)sc1NC(=O)CC1Nc2ccccc2NC1=O (centres undefined) 5%
COc1ccccc1-c1nc(SC)n[nH]1 -2.94%
Cn1cc(CN2CCC(C(O)CCc3ccccc3)CC2)c(-c2ccccc2F)n1 (centres undefined) -13.8%
CCCCCCOc1ccc(OC(=O)c2cccnc2)cc1 -5.46%
COc1cc(C(=S)NCc2ccccc2)cc(Br)c1O -2.71%
S=c1[nH]nc(-c2ccccc2)n1/N=C/c1c[nH]c2ccccc12 -1.22%
COc1ccc(-c2nn(-c3ccccc3)cc2/C=N/Nc2ccccn2)cc1OC -3.61%
COc1cc(C(=O)N[C@@H](C)C(=O)NCc2ccco2)cc(OC)c1OC 5.84%
Cc1cc(C)c2c(n1)sc1c(=O)n(-c3ccccc3)c(=O)[nH]c12 13.9%
COc1cccc(C(=O)Nc2cc3c(cc2Br)OCCCO3)c1 5.11%
Cc1cccc(C(=O)Nc2ccccc2C(=O)NCc2cccnc2)c1 -0.85%
CC(=O)c1cc(C#N)c(N2CCCCC2)nc1C 7.39%
Cc1cccc(C)c1N1CCN(S(=O)(=O)N2CCCCC2)CC1 -5.18%
CCC(C)(C)NC(=O)C(c1ccccn1)N(C(=O)c1csnn1)c1ccccc1 (centres undefined) 2%
CC/S(CC1CC1(Cl)Cl)=N\S(=O)(=O)c1ccc(C)cc1 (centres undefined) -3.44%
Cc1cccc2cc(CN(Cc3cccs3)C(=S)NCc3ccco3)c(=O)[nH]c12 6.03%
O=C(CCN1C(=O)c2ccncc2C1=O)Nc1cc(F)ccc1F 1.62%
CC(C)(C)NC(=O)NC(=O)COC(=O)Cc1ccc(Cl)cc1Cl 16.8%
CN(C)CCCCCN(C)Cc1cc2ccccc2o1 6.13%
O=C(O)c1ccc2c(c1)C(=O)N(c1ccc(/C=C/C(=O)c3ccccc3)cc1)C2=O -0.8%
O=C(CN1CCCCC1)Nc1ccccc1Cl -3.05%
C=C(C)C1CC=C(C)/C(=N\NC(=O)CNc2ccccc2OC)C1 (centres undefined) 3.79%
CC1=NN(c2cccc(Cl)c2)C(=O)C12CC(C)=C(C)CS2 (centres undefined) 2.14%
O=C(NCCc1ccc(F)cc1)c1n[nH]c2ccccc12 -4.67%
Cc1[nH]c2ccccc2c1/C=N\NC(=O)Cn1nnc(-c2ccccc2)n1 -5.01%
Cc1ccc(Nc2c(F)c(F)c(F)c(F)c2C(=O)O)c(C)c1 -9.32%
CC1=NN(C(=O)CCc2ccccc2O)C(O)(C(F)(F)F)C1 (centres undefined) -5.78%
COc1ccc2cc(CCl)c(Cl)nc2c1 2.67%
Cn1cnnc1SCC(=O)Nc1ccc(N2CCOCC2)cc1 -8.28%
O=C(c1ccc(F)cc1)c1cn(Cc2ccc(F)cc2)c2cc3c(cc2c1=O)OCCO3 -6.89%
CCCn1c(=S)[nH]c2ccc(C(F)(F)F)cc21 -6.93%
CCC(=O)NC(=Nc1nc2ccccc2s1)NC(=O)CC -5.21%
COc1ccc(-c2onc(C)c2-c2ccc3c(c2)OCCO3)c(O)c1 1.48%
CC(=O)Nc1ccc(S(=O)(=O)NC(C)C(=O)OCC(=O)NC2CCCC2)cc1 (centres undefined) -2.35%
Cc1ccc(OCCCC(=O)NC(C)c2ccccc2)c(C)c1 (centres undefined) -0.61%
Nc1nc(SCC(=O)NCCN2CCOCC2)nc2sc3c(c12)CCC3 4.71%
O=C(NCC1CCCO1)C1CCN(C2CCN(C(=O)C3CCCCC3)CC2)CC1 (centres undefined) -1.44%
COC(=O)Cc1nc2ccccc2[nH]1 9.21%
CN(C)c1ccc(C=NCCc2ccc(S(N)(=O)=O)cc2)cc1 -10.3%
CCNC(=O)N1c2ccccc2Sc2ccccc21 7.55%
C=CCN(CC=C)CCOc1ccccc1[N+](=O)[O-] 9.15%
Cn1cccc1C(C#N)c1ccccc1C#N (centres undefined) 2.41%
COc1ccc(NC(=S)NCC2CCN(c3ccc(OC)cc3)C2)cc1 (centres undefined) -0.81%
CCOC(=O)Cc1csc(NC(=O)CSc2ccc(Br)cc2)n1 -6.41%
CC1=NN(c2ccccc2)C(=O)C1C(=O)c1ccc([N+](=O)[O-])cc1 (centres undefined) 1.28%
CSC(=S)N/N=C/c1c[nH]c2ccccc12 -16.8%
O=C(Cn1nnc(-c2ccccc2)n1)N/N=C/c1ccc(-c2ccc(Cl)cc2)o1 8.21%
O=C(CCCOc1ccccc1)NCc1ccco1 9.17%
Cc1ccnc2nc(C(=O)OCC(=O)N(CC(C)C)CC(C)C)nn12 -2.14%
C=C1c2cc(CC)ccc2NC(=O)N1c1ccc(C)cc1 1.66%
COc1ccc(C2Nc3ccccc3C(=O)N2c2ccc(Cl)cc2)cc1Cn1cc([N+](=O)[O-])cn1 (centres undefined) -3.28%
CCc1cccc(CC)c1NC(=O)COc1ccccc1C(=O)c1cc(C#N)c(=O)n(C2CCCCC2)c1 -16.2%
CC(C)CCN1C(=O)c2ccc(C(=O)Nc3cccc(S(N)(=O)=O)c3)cc2C1=O 1.58%
COc1ccc(C2CC(c3cccs3)=NN2c2ccc(F)cc2)cc1OC (centres undefined) 5.58%
C=CCN1C(=O)C(O)(CC(=O)c2ccccn2)c2ccccc21 (centres undefined) 0.55%
CCN(CC)S(=O)(=O)c1cc([N+](=O)[O-])ccc1N=Nc1c(O)n(C)c2ccccc12 6.59%
CCOC(=O)CCCN1CC(O)=C(c2nc3ccccc3s2)C1=N -14.8%
Cc1cccc(C(=O)NC(=S)N2CCN(c3ccc([N+](=O)[O-])cc3)CC2)c1 -12.6%
CCO/C=C1\C(=O)N(c2ccc(OCC)cc2)C(=O)c2ccccc21 5.91%
CCn1c2ccccc2c2cc(NC(=O)C/C(C)=N/NC(=O)c3ccccc3N)ccc21 -6.09%
COc1cc(NC(=O)COC(=O)c2cnc(C)cn2)c(C)cc1[N+](=O)[O-] 0.72%
Cc1nn(Cc2ccc(Cl)cc2)c(Cl)c1/C=N/NC(=O)CNc1ccccc1F -10.4%
CCOc1ccc(N2C(=O)/C(=C/c3ccc(C)o3)N(C)C2=S)cc1 -6.16%
CS(=O)(=O)N(Cc1ccccc1Cl)c1ccc(C(=O)NCc2cccnc2)cc1 -15.2%
O=C(/C=C/c1ccccc1)c1ccoc1 4.74%
Cc1cccc(C(=O)N2CCc3c([nH]c4ccccc34)C2CC(C)C)n1 (centres undefined) -16.4%
COc1ccc(-c2[nH]ncc2/C=N/NC(=O)c2cc(Br)ccc2O)c(OC)c1 -5.73%
Cn1nnnc1-c1cc(Cl)cc(Cl)c1 -10.5%
Cc1cc(F)ccc1S(=O)(=O)N1CCCOC1CNC(=O)C(=O)NCCC1=CCCCC1 (centres undefined) -6.72%
CCn1c(SCc2cc(=O)n3ccsc3n2)nc2ccccc21 -21.4%
O=C(Cc1csc(Nc2nc(=S)[nH]c3ccccc23)n1)NCCCN1CCN(c2cccc(Cl)c2)CC1 -1.51%
COC(CNC(=O)Cn1ncc2ccsc2c1=O)OC -15.6%
CCSc1nc(C)nc2c1oc1ccccc12 1.7%
